According to the supplement of paper PMC6555819:

Experiments:
Assay in all cases: PBM binding z-score (relative to random genomic background probes); higher = stronger binding; sequences stand for … in GC…GCGATTGACAGCGTAGAATGAAGG
[1] = test system: FXR:RXRa (NR concentration 270 nM, RXRa partner concentration 90 nM)
In short: (§1)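 Ligand-free nuclear receptor dimers were bound for 1 h to custom Agilent 4×180K protein-binding microarrays. Detection used antibodies against each partner (one per run). Binding z-scores rest on regression-normalized fluorescence, with random background probes as the reference.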

[2] = test system: LXRa:RXRa (NR concentration 270 nM, RXRa partner concentration 90 nM)
In short: as §1

[3] = test system: LXRa homodimer (NR concentration 270 nM)
In short: as §1

[4] = test system: LXRb:RXRa (NR concentration 270 nM, RXRa partner concentration 90 nM)
In short: as §1

[5] = test system: LXRb homodimer (NR concentration 270 nM)
In short: as §1

[6] = test system: PPARa:RXRa (NR concentration 270 nM, RXRa partner concentration 90 nM)
In short: as §1

[7] = test system: PPARg:RXRa (NR concentration 180 nM, RXRa partner concentration 90 nM)
In short: as §1

[8] = test system: PPARg:RXRa 270nM:90nM, anti-RXR (NR concentration 270 nM, RXRa partner concentration 90 nM)
In short: as §1

[9] = test system: PPARg:RXRa 30nM:10nM, anti-RXR (NR concentration 30 nM, RXRa partner concentration 10 nM)
In short: as §1

[10] = test system: PPARg:RXRa 90nM:30nM, anti-RXR (NR concentration 90 nM, RXRa partner concentration 30 nM)
In short: as §1

[11] = test system: PPARg:RXRa DBDmut IVT, anti-RXR (DBD mutation: RXRa K156A/R161A, NR concentration 270 nM, RXRa partner concentration 90 nM)
In short: as §1

[12] = test system: PPARg:RXRa IVT, anti-PPARg (NR concentration 270 nM, RXRa partner concentration 90 nM)
In short: as §1

[13] = test system: PPARg DBDmut:RXRa IVT, anti-PPARg (DBD mutation: PPARg1 K132A/R137A, NR concentration 270 nM, RXRa partner concentration 90 nM)
In short: as §1

[14] = test system: PPARg DBDmut IVT, anti-PPARg (DBD mutation: PPARg1 K132A/R137A, NR concentration 270 nM)
In short: as §1

[15] = test system: PPARg homodimer (NR concentration 180 nM)
In short: as §1

[16] = test system: PXR:RXRa (NR concentration 270 nM, RXRa partner concentration 90 nM)
In short: as §1

[17] = test system: PXR homodimer (NR concentration 270 nM)
In short: as §1

[18] = test system: RARa:RXR (NR concentration 270 nM, RXRa partner concentration 90 nM)
In short: as §1

[19] = test system: RARa homodimer (NR concentration 270 nM)
In short: as §1

[20] = test system: RARb:RXRa (NR concentration 270 nM, RXRa partner concentration 90 nM)
In short: as §1

Sequence | PBM binding z-score [1] | PBM binding z-score [2] | PBM binding z-score [3] | PBM binding z-score [4] | PBM binding z-score [5] | PBM binding z-score [6] | PBM binding z-score [7] | PBM binding z-score [8] | PBM binding z-score [9] | PBM binding z-score [10] | PBM binding z-score [11] | PBM binding z-score [12] | PBM binding z-score [13] | PBM binding z-score [14] | PBM binding z-score [15] | PBM binding z-score [16] | PBM binding z-score [17] | PBM binding z-score [18] | PBM binding z-score [19] | PBM binding z-score [20]
TCTGCTAGGTCAGTTGGTCAGCTCACGAGCTGCC | 1.02 | 0.925 | -0.62 | 0.62 | 0.255 | 1.53 | 0.508 | 1.87 | 1.28 | 1.87 | 3.21 | 3.07 | 0.484 | 0.713 | -0.202 | 0.341 | -1.06 | 0.601 | -1.19 | 3.18
ATCTCTAGGTAACAAGTTCCGTGAAAGAGAGGAC | 0.25 | -0.0278 | 0.209 | 0.0127 | 0.506 | 0.431 | 0.903 | 1.28 | 0.68 | 1.07 | 3.05 | 2.66 | 0.253 | 1.32 | 0.831 | -0.111 | 0.636 | 0.015 | 0.906 | 0.274
ACTAGTTGGTCAGCTCAGGTCACACACAATTCGG | 1.73 | 1.66 | 1.68 | 1.95 | 0.675 | 2.03 | 1.04 | 0.796 | -0.0327 | 0.521 | 1.24 | 2.1 | 0.448 | 1.3 | 1.64 | 3.54 | 0.961 | 2.58 | 1.11 | 2.7
GGAACGAAGGCAAGTTGATAGCAGAGTTTGATGG | -0.951 | -0.918 | -0.858 | -1.13 | -1.2 | -0.649 | 0.469 | -0.479 | -0.377 | -0.674 | -0.11 | -0.659 | 0.0164 | -0.632 | -0.995 | -0.665 | -0.247 | -0.931 | -0.746 | -0.503
TCATATAGGTGATACAGGTGAAAGTCGGCATCTA | 0.938 | 1.04 | 0.153 | 0.984 | -0.0198 | 2.33 | 1.96 | 2.94 | 3.85 | 3.55 | 4.78 | 4.31 | 1.81 | 1.2 | 1.4 | 0.783 | 0.342 | 0.978 | 1.22 | 0.996
TCATATAGGTCATACAGGTGAAAGTCGGCATCTA | 6.18 | 5.45 | 1.98 | 4.49 | 1.72 | 5.68 | 7.05 | 6.57 | 5.26 | 6.25 | 6.93 | 6.78 | 2.18 | 2.34 | 2.69 | 3.62 | 1.06 | 4.44 | 2.39 | 4.2
ATATGTAGGTTGCATCCGGGTCATTCAGGCTATG | 1.21 | 1.43 | 0.122 | 1.29 | -0.0904 | 2.76 | 1.97 | 1.68 | 0.362 | 1.36 | 4.33 | 3.93 | 1.47 | 0.927 | 0.466 | 2.76 | 1.85 | 2.73 | 0.0936 | 1.4
GCGACTGGGGCATCAGCTGGTTACCATAACTTAA | -0.422 | -0.589 | -0.452 | 0.296 | -0.935 | 0.397 | 0.563 | 0.562 | -0.565 | 0.127 | 3.64 | 3.01 | -1.02 | -0.691 | -0.402 | -0.444 | -1.17 | -0.536 | -1.25 | 0.475
ACTAGCAGGCCAAGGGACACTCAAGATTAGTCCG | -0.455 | -0.514 | -0.423 | -0.897 | -0.655 | -0.248 | 1.88 | 1.99 | 0.906 | 1.86 | 0.487 | 0.462 | -1.43 | -0.851 | -0.118 | -0.905 | -0.667 | -0.78 | -0.11 | 1.05
TCTTGGAGGACACGAAAGGTCAGAGCTCGACATC | 3.33 | 4.06 | 2.83 | 3.37 | 0.286 | 3.75 | 1.68 | 3.16 | 2.54 | 2.89 | 2.26 | 2.63 | 0.421 | 0.521 | 2.91 | 4.16 | 0.329 | 4.3 | 0.376 | 4.39
GCAGACAGGTGAAACGCAGGTATCTCAGGGTGGC | -0.22 | -0.184 | -0.68 | -0.253 | -1.19 | 0.544 | 0.481 | 0.0316 | -0.675 | -0.473 | 0.78 | 0.498 | -0.724 | -0.85 | -0.577 | -0.328 | -0.634 | 0.112 | -0.595 | 0.463
ATCGTAAGGTCGACGAGGTGAGTATACACCGTTT | 3.07 | 1.79 | -0.0992 | 1.66 | 0.155 | 3.03 | 1.36 | 1.25 | 0.685 | 0.918 | 0.226 | 1.61 | 0.856 | 0.0648 | 0.926 | 2.17 | 0.476 | 2.39 | 0.139 | 3.08
ACTCGGAGGACACAGGTCAGAGCTACGCCAGTGA | 1.4 | 1.18 | 0.294 | 0.96 | -0.518 | 2.18 | 2.85 | 3.06 | 1.09 | 2.71 | 0.556 | 1.45 | -0.673 | 0.431 | 1.35 | 1.09 | -0.155 | 1.8 | 0.347 | 2.89
TACCCTAGGTCATGCGGGCCAGTATAGTGTCGGC | 4.4 | 6.5 | 8.1 | 3.42 | 2.52 | 3.62 | 3.01 | 2.92 | 0.448 | 1.71 | 1.96 | 3.63 | 0.136 | -0.0789 | 0.581 | 1.72 | 0.593 | 2.37 | 0.299 | 3.93
